# Hits are enriched below; roughly 3.5% of the tested compounds scored in any of these assays.
# KCNK3 inh: human KCNK3 channel inhibition, primary screen; actives 0.84% (n = 340,000); CHO-KCNK3 thallium flux, FluxOR fluorescence; active compounds read low; O14649; B-score at 10 µM; AID 602410;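 active = B-score under library mean minus 4 SD, starting fluorescence ratio at most library mean plus 5 SD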;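 also: more negative B-score means stronger inhibition of thallium flux through KCNK3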
# TMEM16A inh: mouse TMEM16A channel inhibition, primary screen | actives 1.2% (n = 310,000) | normalized B-score (activity score, 25-100; higher = stronger inhibition) at 10 µM | HEK293 TMEM16A/YFP iodide influx fluorescence, ionomycin | AID 588511;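 active = ratio plate-corrected score three or more library SD toward inhibition, starting fluorescence score within five deviations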;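 also: score derived from kinetic fluorescence span divided by baseline fluorescence per well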
# KCNK9 inh: inhibitors of human KCNK9 two-pore domain potassium channel; Q9NPC2; actives 1.2% (n = 310,000); HEK293 KCNK9, FluxOR thallium flux fluorescence; active compounds read low; B-score at 10 µM;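 active = ratio B-score over 3 SD below the library mean, with starting fluorescence within 5 SD of its mean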;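 also: negative B-score means less thallium flux so channel inhibition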
# TMEM16A act: mouse TMEM16A channel activation, primary screen; actives 0.3% (n = 340,000); Q8BHY3; AID 623877; B-score at 10 µM; HEK293 TMEM16A/YFP-H148Q/I152L, iodide quench fluorescence; active compounds read low;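 active = fluorescence-ratio B-score plate-corrected deviation score at least 3 library SD below zero, with starting fluorescence score within 5 deviations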;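 also: channel opened by trigger with iodide after compound preincubation; score built on the fluorescence ratio of max minus min over baseline; more negative score means more quench and so TMEM16A activation or potentiation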
# Kir21 block: inhibitors of mouse Kir2.1 inward-rectifier potassium channel. B-score at 10 µM. actives 0.85% (n = 310,000). HEK293-Kir2.1, FluxOR thallium flux fluorescence; active compounds read low. P35561;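 active = fluorescence ratio B-score at or below minus 3 SD of library scores, with starting-brightness B-score within 2 SD, cut at about -4.2 in these data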;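 also: channel flux triggered by added potassium and thallium sulfate stimulus; B-score of peak minus minimum fluorescence over baseline after thallium stimulus; more negative B-score means stronger Kir2.1 block with less thallium influx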
# TMEM16A reconf: TMEM16A (mouse) chloride channel inhibition, re-confirmation | shares compounds with TMEM16A inh | HEK293 TMEM16A/YFP-H148Q, iodide quench fluorescence; ionomycin added to raise cell calcium | inhibition, % at 10 µM | actives 39% (n = 2,300) | AID 652189;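 active = mean duplicate percent inhibition, scaled so buffer wells are 0 and the reference blocker 100, over three buffer SD above buffer mean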
# HEK293 Ca mobil: counter-screen for TMEM16A inhibitors: effect on calcium mobilization. calcium response (% of ionomycin), % at 10 µM. shares compounds with TMEM16A inh. TMEM16A/YFP HEK293, Fluo4 calcium mobilization. AID 652231. actives 2% (n = 2,300);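 active = duplicate-averaged calcium signal over 20% of the ionomycin maximum, relative to buffer baseline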;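 also: each well's signal is peak minus trough fluorescence divided by its pre-addition baseline; 0% = buffer wells and 100% = ionomycin wells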
# YFP-HEK293 quench: acts in parental YFP-HEK293 cells lacking TMEM16A, counter-screen; AID 652233; iodide YFP quench, ionomycin; shares compounds with TMEM16A inh; 2,300 tested, under 10 active; YFP ratio F(max-min)/F0 at 10 µM;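 active = yellow fluorescent protein signal ratio exceeding the buffer control mean by over 5 SD of those controls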;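 also: ratio is mean of duplicate wells from kinetic YFP trace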
# ClC-1 inh: rat ClC-1 inhibition, TMEM16A specificity screen; shares compounds with TMEM16A inh; CHO ClC-1-YFP, iodide influx fluorescence quench; iodide control reads 0, buffer control 100; ratio percent, % at 10 µM; 2,300 tested, under 10 active; AID 652236;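 active = duplicate-mean ratio percent above the mean of iodide-only control wells, which defines zero, plus 5 of their SD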;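 also: higher percent means stronger block of ClC-1 iodide influx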
# * hit, by the source's call; i = inactive; . = no result shown.
SMILES,KCNK3 inh,TMEM16A inh,KCNK9 inh,TMEM16A act,Kir21 block,TMEM16A reconf,HEK293 Ca mobil,YFP-HEK293 quench,ClC-1 inh
Cc1nnsc1C(=O)NC1CCCc2c1cnn2-c1ccc(C(C)(C)C)cc1 (stereo not drawn),i,25*,i,i,2.6,20%*,i,-1.2,-14
CCOc1ccc(CONS(=O)(=O)c2ccc(NC(C)=O)cc2)cc1Cl,i,25*,i,i,-0.08,23%*,i,-1.1,-8
COc1ccccc1N(CC(=O)NCCSCc1ccc(C)cc1)S(=O)(=O)c1ccccc1,i,i,i,i,0.04,.,.,.,.
O=CN1CCCN(Cc2nc(Cc3ccccc3F)no2)CC1,i,i,i,i,-0.02,.,.,.,.
O=C(Nc1ccc(S(=O)(=O)N2CCCC2)cc1)c1ccc(CN2CCOCC2)cc1,i,100*,i,i,0.55,46%*,i,-0.88,-16
COc1cccc(-c2noc(Cn3nc(C)c([N+](=O)[O-])c3C)n2)c1,i,i,i,i,-0.05,.,.,.,.
CCC(=O)Oc1ccc(C/C(=N\O)c2ccc(O)cc2O)o1,i,25*,i,i,0.14,24%*,i,-0.93,-20
NC1=NC[C@H](Cc2ccccc2)N1CCCCC1CCCCC1,i,25*,i,i,-5.8*,38%*,i,-1,-12
CSc1nc(-c2ccc(Cl)cc2Cl)[nH]c(=O)c1C#N,i,25*,i,i,0.68,50%*,i,-1.1,-8
CCSc1nc(C)cc(C)c1S(=O)(=O)c1ccccc1C,i,100*,i,i,-3.5,i,i,-1.1,-6
C=CCn1c(CSCc2ccccc2)nnc1SCC(=O)N1CCN(c2ccccc2)CC1,i,i,i,i,-0.82,.,.,.,.
CCO[C@H]1OC(C(=O)O)=C[C@@H](c2ccc3c(c2)OCO3)[C@@H]1CCCO,i,i,i,i,-0.43,.,.,.,.
O=C(COC(=O)c1cc(=O)[nH]c2ccccc12)NCCc1ccccc1,i,.,.,i,.,.,.,.,.
CS(=O)(=O)N(CC(=O)Nc1cccc([N+](=O)[O-])c1)c1ccccc1,i,i,i,i,-0.42,.,.,.,.
CN1CCN(NC(=O)c2ccc(Br)s2)CC1,i,i,i,i,-0.67,.,.,.,.
COc1cc(C(=O)NCCCN(C)C)ccc1OCC(=O)Nc1cccc(C(F)(F)F)c1,i,i,i,i,0.61,.,.,.,.
O=C1C=C(O)c2[nH]c(=O)ccc2C1=O,i,.,.,i,.,.,.,.,.
N#C/C(=N\Nc1ccccc1Cl)C(=O)c1ccccc1,i,100*,i,i,0.71,i,i,-0.83,-16
CCn1cc(C(=O)OCC(=O)OC2CC(C)CCC2C(C)C)c(=O)c2ccc(C)nc21 (stereo not drawn),-11*,25*,i,i,-2.9,i,i,-1.3,-10
COc1ccc(CCNC(=S)NC2CCN(Cc3ccccc3)CC2)cc1,i,i,i,i,-3.5,.,.,.,.
COc1ccccc1N1CCN(Cc2ccco2)CC1,i,25*,i,i,-1.3,i,i,-1,-4
OC(CN1CCCCC1)Cn1c2ccccc2c2ccccc21 (stereo not drawn),i,i,i,i,1.2,.,.,.,.
CCCC1CC(C)(c2csc(Nc3ccc(OCC)cc3)n2)OC1=O (stereo not drawn),i,100*,-7.7*,i,-2.3,31%*,i,-0.95,-20
Cc1ccc(NC(=O)Cn2cc(C(=O)C3CC3)c3ccccc32)c(C)c1,i,i,i,i,0.03,.,.,.,.
Cc1cc(C(=O)COc2ccc(-c3nnco3)cc2)c(C)n1Cc1ccccc1,i,100*,i,i,-2.3,18%*,i,-0.84,-16
SMILES,KCNK3 inh,TMEM16A inh,KCNK9 inh,TMEM16A act,Kir21 block,TMEM16A reconf,HEK293 Ca mobil,YFP-HEK293 quench,ClC-1 inh
COC(=O)[C@]1(C)N[C@H](CN(C)C(=O)Nc2ccc(C)cc2)[C@@H]2C(=O)N(C)C(=O)[C@@H]21,i,.,.,.,.,.,.,.,.
CCCC(=O)c1ccc(N2CCN(C(=O)c3ccccc3)CC2)c(F)c1,i,25*,i,i,0.97,i,i,-1.2,-20
CCCCN(CCCC)c1nc(OC)nc(-n2nnc(C(C)=O)c2C)n1,i,25*,-6.6*,i,-0.01,17%*,i,-1.1,-12
Clc1ccc(OCc2nnc(SCc3nc4ccccc4[nH]3)n2Cc2ccco2)cc1,i,25*,i,i,-1.6,i,i,-1.1,-18
CCOC(=O)N1CCN(c2nc3ccccc3nc2C(C#N)S(=O)(=O)c2ccc(C)cc2)CC1 (stereo not drawn),i,100*,i,i,-0.03,76%*,i,-1,-19
Cc1ccc(C(=O)NCC(c2ccco2)N2CCc3ccccc3C2)cc1C (stereo not drawn),i,i,i,i,-0.85,.,.,.,.
COc1cc2c(C(=O)N3CCN(c4ccccc4)CC3)c(C)oc2cc1Br,i,i,i,i,-0.04,i,i,-1.2,-4
Cc1cc(OCC(=O)Nc2ccc(Br)cc2)cc2c1C(=O)CC(C)(C)O2,i,100*,i,i,0.02,22%*,i,-0.78,-24
CCCCCCCCCc1nc2sc3c(c2c(=O)n1NC(=O)c1ccccc1[N+](=O)[O-])CC(C)(C)OC3,i,25*,i,i,-0.07,i,i,-1.2,-8
O=C(NN1C(=O)C2C3c4ccccc4C(c4ccccc43)[C@@H]2C1=O)c1ccccc1 (stereo partly drawn),i,i,i,i,-0.57,.,.,.,.
O=C(N/N=C/c1ccc(O)cc1)c1ccc(COc2cc(Cl)ccc2Cl)o1,i,25*,i,-5.6*,-0.08,i,i,-0.94,-12
CC(=O)c1c(C)[nH]c(C(=O)OCCOc2ccccc2)c1C,i,i,i,i,-0.2,.,.,.,.
N#CC1=C(N)OC2=C(CCc3ccccc32)C1c1ccccc1Cl (stereo not drawn),i,i,-7.6*,i,1.8,38%*,i,-1,0
COc1cc(OC)cc(N(C(=O)c2ccco2)C(C(=O)NC2CCCC2)c2ccc(N3CCOCC3)cc2)c1 (stereo not drawn),i,i,i,i,-0.84,.,.,.,.
CNCc1cc(Br)c(OCC(=O)Nc2ccccc2OC)c(OC)c1,i,i,i,i,0.03,.,.,.,.

# High-throughput results from PubChem.
